The record followed here is PubChem BioAssay AID504692 (The Scripps Research Institute Molecular Screening Center, 2011).

Screen size: about 340,000 compounds; about 2,000 (0.59%) were called active. The sample holds actives, similar compounds and a random draw of the others, so the mix is not that of the screen. Unmarked numbers belong to inactive results. Rule as the data show it: active = activation mostly above about 9.5% (no sharp cut-off); inactive = mostly below about 7.6%.

The target of this assay is 5-hydroxytryptamine receptor 5A (Homo sapiens) (UniProt P47898). The experiment in a line: activation of human 5-HT5A receptor – cell-based, luminescence, full-deck HTS, counter-screen for OPRM1-OPRD1 heterodimer agonist project, primary screen (AID 504692).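 Also: 0% = cells with vehicle only and 100% = reference agonist.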 To be noted: HTR5A agonist assay, at 9.3 µM, active compounds read high. Background: A counterscreen serves to expose hits that act by an unwanted route or on another target.
5-hydroxytryptamine receptor 5A (Homo sapiens), sequence (P47898 whole entry, looked up): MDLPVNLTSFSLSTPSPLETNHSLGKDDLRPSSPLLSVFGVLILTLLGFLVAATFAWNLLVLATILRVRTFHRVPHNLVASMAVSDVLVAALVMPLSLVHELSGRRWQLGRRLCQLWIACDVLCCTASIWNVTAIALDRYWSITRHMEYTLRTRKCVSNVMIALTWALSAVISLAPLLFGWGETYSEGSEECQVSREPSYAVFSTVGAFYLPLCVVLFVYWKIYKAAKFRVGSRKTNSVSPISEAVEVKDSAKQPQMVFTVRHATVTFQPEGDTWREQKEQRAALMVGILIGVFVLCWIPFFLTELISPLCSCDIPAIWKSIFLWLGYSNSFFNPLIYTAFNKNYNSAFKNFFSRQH
In the case of `Cc1nc(S(=O)(=O)c2ccc(Br)cc2)nc2c1CCC2`, the activation was 3.89%.
`CCCCCc1ccc(-c2ccc(C(=O)O)cc2)nc1`: the activation was 4.14%.
For `COc1ccccc1NS(=O)(=O)c1ccc(C(=O)N2CCN(c3ccccc3O)CC2)cc1` the value was -0.27%; for `COc1ccc(/C=C2/CCCc3ccccc3C2=O)cc1`, -2.8%.
As to `CCN1CCN(C(=O)/C=C\C(=O)O)CC1`, the activation is 2.72%.
In the case of `CN(C)CCCO/N=C(\c1ccccc1)c1ccncc1` it was 7.85%.
In the case of `CCc1nnc(NC(=O)CSCc2cc(=O)n3cc(C)sc3n2)s1` it was -1%; in that of `O=C(CCCCCn1c(=O)[nH]c2ccccc2c1=O)NCCc1c[nH]c2ccccc12`, 12.7% (active); in that of `O=C(Nc1ccc(C(=O)N2CCOCC2)cc1)Nc1cccc(C(F)(F)F)c1`, 28.4% (active).
In the case of `O=C(COc1ccc(-n2cnnn2)cc1)Nc1ccccc1Cl` it was 5.09%; in that of `O=S(=O)(NC1CCCC1)c1ccc(-n2cnnn2)cc1`, 4.29%; in that of `O=C(CCNS(=O)(=O)c1ccccc1C(F)(F)F)NCc1ccc2c(c1)OCO2`, -3.01%.
For `CSc1ccc(S(=O)(=O)NCc2ccc(Cl)cc2)cc1`, the activation is 10.3% (active).
In the case of `O=C(N/N=C\c1ccc(Br)cc1)c1ccc(Cn2cccn2)o1` it was 0.84%.
For `CCCOc1ccc(/C=N/NC(=O)C2CC2)c(OCCC)c1` the value was 4.85%; for `CN(CC(=O)Nc1ccc(S(=O)(=O)N2CCCC2)cc1)Cc1ccc(Cl)c(Cl)c1`, -1.38%; for `O=C(CSc1nncs1)NC1CCCc2ccccc21` (stereo unspecified), -2.59%.
In the case of `CC1Cc2ccccc2N1S(=O)(=O)c1cccc(C(=O)NCC(c2ccco2)N2CCCC2)c1` (stereo unspecified) it was 2.58%; in that of `CCOC(=O)[C@H]1CCC[C@@H](NS(=O)(=O)c2ccc(NC(C)=O)cc2)C1`, 12.5% (active).
As to `O=C(O[C@H]1[C@H](Cc2ccccc2)NS(=O)(=O)[C@H]2C[C@@H]3C=C[C@]12O3)c1ccc([N+](=O)[O-])cc1`, the activation is -6.9%.
For the molecule `CC1CCN(S(=O)(=O)c2nnc(NC(=O)COc3ccccc3F)s2)CC1`, the activation was 18.1% (active).
For `COc1ccc(C(=O)NC2=NCCS2)c(OC)c1`, the activation was 4.66%.
In the case of `CN(c1ccccc1)S(=O)(=O)c1cc(C(=O)N2CCN(c3ncccn3)CC2)ccc1Cl` it was 15.4% (active).
In the case of `COc1ccc(NC(=O)CN2C(=O)CSC2=O)cc1` it was -1%.
For the molecule `CCOc1ccc(NC(=O)CSc2nncn2C)cc1`, the activation was 2.03%.
In the case of `CCOC(=O)C1CSC(CC(=O)Nc2ccc(OCC)cc2)C(=O)N1` (stereo unspecified) it was -5.17%.
In the case of `O=C(CCl)N(Cc1cccc([N+](=O)[O-])c1)c1cccc(Cl)c1` it was 40.9% (active); in that of `NC(=O)C1(C(N)=O)OC1c1ccc(Cl)cc1Cl` (stereo unspecified), 3.12%.
With `COc1ccc(CCNC(=O)CC2SC(=Nc3cc(C)cc(C)c3)NC2=O)cc1OC` (stereo unspecified), the activation is 1.71%.
For `COc1cccc2sc(N(CCCN(C)C)C(=O)CCS(=O)(=O)c3ccccc3)nc12` the value was 8.64%; for `O=C(Nc1ccncc1)c1cc(-c2ccccn2)nc2ccc(Br)cc12`, -4.88%; for `Cc1ccc(-c2csc(SCC(=O)Nc3cc(C)on3)n2)cc1`, 14.7% (active).
Take `O=C(Cn1nnc(-c2ccccc2)n1)N/N=C/c1ccc(-c2ccc(Cl)cc2)o1`: the activation is 1.41%.
In the case of `O=C(COC(=O)c1ccccc1F)Nc1cc(S(=O)(=O)N2CCOCC2)ccc1N1CCCC1` it was -1.44%; in that of `O=C(COC(=O)c1n[nH]c2ccccc12)Nc1ccccc1Br`, -1.79%.
For `CC1(C)Cc2cccc(OCC(=O)NCc3ccccc3)c2O1` the value was 0.71%; for `CCN(C(=O)CSc1nnc(-c2ccncc2)o1)c1ccccc1`, -1.64%.
For `CCc1cc2c(NC3CCCC3)ncnc2s1` the value was 0.57%; for `O=C1[C@@H]2C(Cc3ccc(O)cc3)NC3(C(=O)Nc4ccc(F)cc43)[C@@H]2C(=O)N1c1ccc(F)cc1` (stereo partly specified), 1.44%; for `Cc1ccc2c(c1)C(c1ccccc1)N(C(=O)c1ccc(F)cc1)CC(=O)N2` (stereo unspecified), -1.42%.
As for `O=S(=O)(c1cccc(-c2nnc(SC(F)F)n2-c2ccccc2)c1)N1CCCCC1`, the activation is 0.34%.
